Gli-Sufu antag: antagonists of Gli-Sufu signaling; Sufu-KO-LIGHT fibroblasts, Gli luciferase reporter luminescence; inhibition, % at 5 µM; 340,000 tested, 0.74% active; AID 588413;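 active means inhibition above about 55%, limit read from the data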;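 further: 0% = DMSO-treated cells and 100% = wells with medium but no cells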
NCOA1 inh: human NCOA1 inhibition; Q15788; inhibition, % at 3.6 µM; 360,000 tested, 0.12% active; HEK293 GAL4-SRC1 luciferase reporter, luminescence;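 active means inhibition above the campaign mean plus 3 SD, with each screening campaign given its own cutoff, cut at about 60% in these data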;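 further: 0% = DMSO treated cells and 100% = gossypol at 36 µM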
NCOA3 inh: human NCOA3 inhibition; HEK293 GAL4-SRC3 luciferase reporter, luminescence; inhibition, % at 3.6 µM; 360,000 tested, 0.17% active;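 active means inhibition above a per-campaign cutoff, the mean of all compounds plus 3 SD, cut at about 60% in these data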;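 further: 0% = DMSO-treated cells and 100% = gossypol-treated cells at 36 µM; higher means less SRC3-driven luciferase light from the GAL4 reporter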
NR5A2 inv ag: suppresses constitutive activity of human LRH-1. AID 602396. HEK293T StAR-luciferase reporter, LRH-1 transfected, 24 h. O00482. inhibition, % at 3.6 µM. 360,000 tested, 0.13% active;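 active means inhibition above the mean inhibition of all tested compounds plus 3 SD, cut at about 73% in these data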;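 further: 0% = DMSO wells and 100% = reporter-only cells lacking LRH-1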
Target sequence (O00482 whole entry, looked up): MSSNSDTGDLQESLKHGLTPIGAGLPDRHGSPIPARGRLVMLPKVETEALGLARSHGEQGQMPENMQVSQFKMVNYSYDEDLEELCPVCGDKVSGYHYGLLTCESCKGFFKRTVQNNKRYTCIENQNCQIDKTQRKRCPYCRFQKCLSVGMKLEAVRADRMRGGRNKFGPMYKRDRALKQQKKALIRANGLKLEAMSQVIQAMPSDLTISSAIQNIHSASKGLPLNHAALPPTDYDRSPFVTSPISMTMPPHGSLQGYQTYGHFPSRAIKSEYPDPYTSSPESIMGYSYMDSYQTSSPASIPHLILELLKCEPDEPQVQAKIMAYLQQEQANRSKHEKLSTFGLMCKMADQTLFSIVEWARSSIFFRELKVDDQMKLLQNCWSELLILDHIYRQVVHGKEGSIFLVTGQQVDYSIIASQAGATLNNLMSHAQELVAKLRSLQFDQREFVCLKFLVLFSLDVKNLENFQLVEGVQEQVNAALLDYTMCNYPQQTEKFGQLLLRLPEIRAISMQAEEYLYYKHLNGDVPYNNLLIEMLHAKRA
SRC2 inh: inhibits human steroid receptor coactivator 2; 370,000 tested, 0.17% active; inhibition, % at 9 µM; HEK293 GAL4-SRC2 luciferase reporter, luminescence; Q15596; AID 651957;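 active means inhibition above the mean inhibition of all tested compounds plus 3 SD, set per campaign, cut at about 52% in these data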;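 further: 0% = DMSO treated cells and 100% = cells given Gossypol at 36 µM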
NR2F2 inh: NR2F2 (human) inhibition, primary screen | P24468 | HEK293T NGFI-A luciferase reporter, luminescence | inhibition, % at 8.6 µM | 370,000 tested, 0.7% active;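 active means inhibition above a per-plate cutoff, mean inhibition of test wells between control levels plus 3 SD, cut at about 38% in these data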;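 further: cells cotransfected with COUP-TFII expression vector driving the NGFI-A reporter; 0% = median of COUP-TF2 test wells and 100% = reporter-only cells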
Gal4-VP16 ctr: counter-screen for COUP-TFII antagonists: inhibitors of VP16. shares compounds with NR2F2 inh. HEK293 Gal4-VP16 luciferase reporter, luminescence. inhibition, % at 8.5 µM. 2,500 tested, 25% active. AID 687007; in the data active means inhibition above about 13%
NR2F2 inh conf: confirmation of human COUP-TFII (NR2F2) inhibitors; 2,500 tested, 45% active; inhibition, % at 8.5 µM; shares compounds with NR2F2 inh; HEK293 NGFI-A luciferase reporter, luminescence;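 active means mean inhibition over three repeats above a set limit taken from the earlier primary screen, cut at about 38% in these data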;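 further: 100% = cells given the luciferase reporter alone without the COUP-TF2 vector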
* marks the source's active call; other numbers are inactive results; x = not tested or not shown. Shown are actives, neighbours in structure and some others; about 1.2% of the full set was active somewhere.

SMILES	Gli-Sufu antag	NCOA1 inh	NCOA3 inh	NR5A2 inv ag	SRC2 inh	NR2F2 inh	Gal4-VP16 ctr	NR2F2 inh conf
CC(C)C[C@H]1COc2cc(Br)ccc2S(=O)(=O)N1Cc1ccc(Cl)cc1	x	x	x	x	22	-1	x	x
CN(c1cccc(NC(=O)c2ccc(N(C)S(=O)(=O)c3ccccc3)cc2)c1)S(C)(=O)=O	20	21	23	28	12	63*	-5	28
CCOC(=O)c1c(C2COc3ccccc3O2)csc1NC(=O)c1ccccc1 (stereo not drawn)	9	14	12	7	-8	-27	x	x
CC1(C(=O)Nc2ccccc2)CCN1C(=O)C1(c2ccc(Cl)cc2)CC1 (stereo not drawn)	x	7	-17	-21	6	76*	4	14
Cc1cc(C)nc(SCc2ccc(C(=O)N/N=C/c3ccc(C(=O)O)cc3)cc2)n1	-11	12	17	8	12	9	x	x
O=C(Nc1ccc2c(c1)OCCO2)C(c1cc2ccccc2o1)N1CCN(c2ccc(C(F)(F)F)cn2)CC1 (stereo not drawn)	x	41	39	45	22	25	x	x
COc1ccccc1NC(=O)Cn1c(C)cc(=O)c2cccc(OC)c21	43	33	23	26	31	51*	8	42*
COc1ccccc1NC(=O)C(C)OC(=O)c1cc2ccccc2[nH]1 (stereo not drawn)	0	7	0	30	39	38*	1	42*
C#CCN1CC(COc2ccccc2)Oc2cccc(Oc3ccc(OC)cc3)c2S1(=O)=O (stereo not drawn)	x	x	x	x	26	11	x	x
CCc1ccc(C(=O)Nc2ccc(OC)c(S(=O)(=O)N3CCCCC3)c2)cc1	-5	10	20	23	30	58*	-2	34
CCCCCCCCCCCCCCCCn1cc[n+](C)c1	82*	5	37	54	16	47*	13	49*
COc1ccc(OC)c(CN2C(=O)CSCC2(C)c2nnnn2C2CCCC2)c1 (stereo not drawn)	x	x	x	x	-19	5	x	x
COc1ccc(CNS(=O)(=O)CC2NCc3ccc(C)cc32)cc1 (stereo not drawn)	x	x	x	x	-6	3	x	x
O=c1c2ccccc2nc2n1C(CSCc1ccc(Cl)cc1)CS2 (stereo not drawn)	45	18	8	4	23	42*	2	14
Cc1ccc(-n2c(-c3ccc(Br)cc3)c[n+]3c2CCc2ccc4cccnc4c2-3)cc1	87*	75*	83*	100*	-16	88*	33*	89*
COc1cccc(C2CC=C(C(=O)O)CN2S(=O)(=O)c2ccc(C)cc2)c1 (stereo not drawn)	x	x	x	x	-2	-12	x	x
COc1ccc(OCC(=O)Nc2ccc3c(c2)nc(CCN2CCN(c4ccccn4)CC2)n3C)cc1	x	5	10	2	-13	26	x	x
COc1ccc(/C=C/c2nc3ccccc3n2C)cc1	45	6	27	-31	58*	64*	7	39*
COc1ccc(-n2c(C)c(C(C)=O)c3cc(O)ccc32)cc1	-14	68*	59	8	48	44*	10	18
COC(=O)c1cc(=O)nc(NN=Cc2ccccc2O)s1	x	x	x	x	14	-11	x	x
Cc1nc2cc(NC(=O)c3ccc(S(=O)(=O)N(C)c4ccccc4)cc3)ccc2o1	-25	-19	2	-7	16	49*	-85	26
O=C(c1ccc(Cl)cc1)N1CCC(Oc2cccnc2)CC1	x	x	x	x	-2	20	x	x
Cc1noc(C)c1S(=O)(=O)N1CCCc2nc(-c3ccccc3)ccc21	x	x	x	x	-81	14	x	x
O=C(O)[C@@H]1C[C@@H](O)CN1	x	x	x	x	-3	-15	x	x
C=CCN=C1NC(c2ccccc2C(F)(F)F)C(C(=O)OC)=C(C)N1Cc1cccc(C(F)(F)F)c1 (stereo not drawn)	x	x	x	x	23	-7	x	x
SMILES	Gli-Sufu antag	NCOA1 inh	NCOA3 inh	NR5A2 inv ag	SRC2 inh	NR2F2 inh	Gal4-VP16 ctr	NR2F2 inh conf
COC(=O)[C@]12C[C@H](CC(=O)NCCC(C)C)C(=O)N(Cc3ccccc3)C1=C[C@H](C(C)(C)C)O[C@@H]2C	x	x	x	x	7	-13	x	x
Cc1cc(C)cc(C(=O)OCCN2CCN(C3CN(Cc4cn(Cc5ccccc5F)nn4)S(=O)(=O)C3)CC2)c1 (stereo not drawn)	x	x	x	x	14	49*	-7	6
Cc1cc(O)ccc1N/C=C/c1onc(C)c1[N+](=O)[O-]	-69	-122	-75	-85	-74	-53	x	x
C=CCNC(=S)N/N=C/c1ccc(C(F)(F)F)cc1	-13	17	10	12	11	43*	-3	28
CCN(CC)S(=O)(=O)c1cccc(NC(=O)c2ccc(-n3nc(C)cc3C)cc2)c1	5	13	25	16	14	65*	9	33
Cc1c(/C(O)=C2/C(=O)C(=O)N(CCN3CCOCC3)C2c2ccco2)cnn1-c1ccccc1 (stereo not drawn)	12	43	46	20	44	60*	1	46*
Cc1ccc2nc(NC(=O)C3CCN(S(=O)(=O)c4cccs4)CC3)sc2c1	5	12	24	33	1	57*	-3	32
Cc1c(C(=O)N2CCN(Cc3ccc4c(c3)OCO4)CC2)sc2ncnc(N3CCN(c4ccccc4F)CC3)c12	18	26	29	22	31	46*	4	57*
Cc1cc(C)c(C2=NOC3c4ccccc4OCC23)c(C)c1 (stereo not drawn)	x	x	x	x	5	-2	x	x
COc1cc2c(cc1OC)C(c1ccc(-c3ccc(Cl)cc3Cl)o1)=NCC2	10	23	22	42	18	62*	0	42*
COc1ccc(N2CCc3c(C)nc4c(OC)cc(OC)cc4c32)c(OC)c1	31	10	31	18	-15	-9	x	x
CCOc1ccc(Br)cc1/C(C)=N\NC1=NCCN1	5	9	13	42	21	45*	10	30
CCN1/C(=C\c2ccc3cc(C)ccc3[n+]2CC)Sc2cc(C)c(C)cc21	88*	20	36	64	-28	67*	8	53*
COc1ccc(/C=C/C(=O)C(C(N)=O)=C2SCCS2)cc1	-7	-31	-22	-20	-11	-12	x	x
CC[n+]1c(/C=C/Nc2ccccc2)oc2ccc(OC)cc21	25	1	1	-17	-19	-19	x	x
CCCCCn1c(C)c(CC(=O)Nc2ccc(Oc3cccnc3)c(C)c2)c2ccccc21	x	x	x	x	19	18	x	x
COc1cc(CNc2ncnc3c2ncn3[C@H]2CN(Cc3ccc(-c4ccccc4)cc3)C[C@@H](CO)O2)cc(OC)c1OC	x	12	13	33	10	59*	4	48*
Cc1cccc(Nc2nc(NCc3ccco3)c3ccccc3n2)c1	82*	-8	18	-5	35	63*	6	48*
